We go through 63 compounds from PubChem BioAssay AID489028 (Sanford-Burnham Center for Chemical Genomics, 2010).

As a reminder, the inhibition is the change of the read-out against control, counted positive when it falls.

Each structure is given as a SMILES string. Screen size: about 10,000 compounds; about 5,600 (56%) were called active. Cut-off read from the data, not from the text of the source: active = inhibition above about 40%; inactive = the rest. The set was probably picked from earlier hits. A selection follows.

In the assay the target is Protein Mdm4 (Homo sapiens) + E3 ubiquitin-protein ligase Mdm2 (Homo sapiens) (UniProt O15151+Q00987). The experiment in a line: Mdm2-MdmX complex disruptors, retested hits, confirmation, luminescence, single concentration (AID 489028). The conditions noted are these: Mdm2-MdmX binding, luminescent assay; at 8 µM; stronger effect = higher value.
Chain of Protein Mdm4 (Homo sapiens) + E3 ubiquitin-protein ligase Mdm2 (Homo sapiens) (O15151 whole entry, looked up): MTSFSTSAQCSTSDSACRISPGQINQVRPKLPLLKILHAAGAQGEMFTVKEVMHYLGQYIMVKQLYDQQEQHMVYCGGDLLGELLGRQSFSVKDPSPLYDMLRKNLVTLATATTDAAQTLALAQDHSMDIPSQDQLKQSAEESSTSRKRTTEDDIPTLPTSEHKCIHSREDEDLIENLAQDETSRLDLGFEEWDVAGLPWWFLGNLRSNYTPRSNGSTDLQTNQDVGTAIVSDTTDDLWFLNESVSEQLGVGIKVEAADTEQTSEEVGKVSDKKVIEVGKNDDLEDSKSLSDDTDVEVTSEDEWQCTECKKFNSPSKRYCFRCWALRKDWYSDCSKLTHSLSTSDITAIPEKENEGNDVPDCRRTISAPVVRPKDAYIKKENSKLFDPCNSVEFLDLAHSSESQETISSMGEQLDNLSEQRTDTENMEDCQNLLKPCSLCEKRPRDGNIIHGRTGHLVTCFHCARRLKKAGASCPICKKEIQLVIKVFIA
Chain of Protein Mdm4 (Homo sapiens) + E3 ubiquitin-protein ligase Mdm2 (Homo sapiens) (Q00987 whole entry, looked up): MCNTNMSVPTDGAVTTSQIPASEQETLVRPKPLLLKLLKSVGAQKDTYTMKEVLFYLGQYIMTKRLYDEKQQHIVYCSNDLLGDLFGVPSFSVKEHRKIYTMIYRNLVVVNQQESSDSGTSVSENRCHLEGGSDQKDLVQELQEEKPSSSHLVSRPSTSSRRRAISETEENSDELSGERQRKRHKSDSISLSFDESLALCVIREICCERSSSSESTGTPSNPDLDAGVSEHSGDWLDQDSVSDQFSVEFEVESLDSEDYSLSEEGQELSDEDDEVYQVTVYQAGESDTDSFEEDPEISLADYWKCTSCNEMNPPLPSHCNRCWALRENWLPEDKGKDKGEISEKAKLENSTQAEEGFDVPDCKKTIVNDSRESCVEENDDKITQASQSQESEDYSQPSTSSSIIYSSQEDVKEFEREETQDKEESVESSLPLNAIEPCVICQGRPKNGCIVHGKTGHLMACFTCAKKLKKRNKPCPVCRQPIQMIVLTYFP
Turning to `c1ccc(C2CCC(N3CCC(N4CCCCC4)CC3)CC2)cc1` (stereo not drawn), the inhibition is 86.5% (active). As for `Cc1ccc2sc(N(CCN(C)C)C(=O)/C=C/c3cccs3)nc2c1C`, the inhibition is 4.55% (inactive).

Take `COc1cc(NC(=O)c2ccccc2NS(=O)(=O)c2ccc(Cl)s2)cc(OC)c1`: the inhibition is 76.4% (active). Regarding `CC(C)Oc1c(Br)cc(Br)cc1/C=N/NC(N)=S`, the inhibition was 15.2% (inactive). With `COc1cccc(/C=N/NC(=O)c2[nH]nc3c2CCc2ccccc2-3)c1O` the figure was 83.7% (active); with `N/C(=N\OC(=O)N1c2ccccc2Sc2ccccc21)c1ccc(Br)cc1`, -3.5% (inactive). As to `CCOc1cc(C(=O)N2CCc3cc(OC)c(OC)cc3C2)ccc1OC(F)F`, the inhibition was 56.4% (active). Consider `CCOC(=O)/C=c1\s/c(=C\c2ccc(C#N)cc2)c(=O)n1CC(=O)Nc1cccc(C)c1C`, for which the inhibition is 8.85% (inactive). In the case of `O=[N+]([O-])c1c(NCCO)cc(Sc2nc3ccccc3s2)c2nonc12`, the inhibition was 96.7% (active). `COc1ccc(CC(=O)Nc2ccc(-c3nnc(-c4ccc(C)cc4)o3)cc2)cc1`: the inhibition was 15.7% (inactive). With `Cc1ccc(-c2csc(NC3OC(=O)c4ccccc43)n2)cc1` (stereo not drawn) the figure was 76% (active). Regarding `CN(Cc1ccccc1)CC(O)COc1ccc(CNCc2cc3ccccc3s2)cc1` (stereo not drawn), the inhibition was 32.6% (inactive). Consider `CC(C)n1cnc2c(Nc3cccc(Cl)c3)nc(N(CCO)CCCO)nc21`, for which the inhibition is 60.8% (active). As to `C=C(C)COc1ccc(-c2n[nH]c(C)c2-c2ccccc2)c(O)c1`, the inhibition was 2.2% (inactive). Turning to `Cc1cccc(-c2oc3ccc(-c4ccc5c(c4)OCO5)cc3c2C#Cc2cncn2C)c1`, the inhibition is 30.1% (inactive).

`COc1ccc(CNC(=O)C[C@H]2C[C@H](C(=O)N3CCOCC3)[C@@]3(CCC4CCCC4)c4[nH]c5ccc(Cl)cc5c4CCN3C2=O)cc1OC`: the inhibition was 49.1% (active). With `Cc1c(NC(=O)CSc2cccc3cccnc23)c(=O)n(-c2ccccc2)n1C`, the inhibition was 10.3% (inactive). As to `COc1ccccc1N1CCN(C(=O)c2cc(=O)c3cc(C)cc(C)c3o2)CC1`, the inhibition was 66.8% (active). With `CCc1ccc(N(CC)c2ncnc3nc[nH]c23)cc1`, the inhibition is 52.4% (active). For `CCn1cc(CN2CCC(C(=O)Nc3cccc(-c4cccc(Cl)c4)c3)CC2)cn1`, the inhibition was 31.9% (inactive). Regarding `COc1ccc2cc1Oc1ccc(cc1)C[C@H]1c3cc(c(OC)cc3CCN1C)Oc1c(O)c(OC)cc3c1[C@H](C2)N(C)CC3`, the inhibition is 100% (active). For `O=C(/C=C/c1ccc(Cl)c([N+](=O)[O-])c1)c1ccc(O)cc1`, the inhibition was 85.4% (active). Consider `Oc1ccccc1C1=NN(c2ccccc2)C(c2ccccc2)C1` (stereo not drawn), for which the inhibition is 8.55% (inactive). `CC(=NCC1CCCO1)c1c(O)[nH]c(=O)[nH]c1=O` (stereo not drawn): the inhibition is 7.4% (inactive). With `COc1ccc(-c2ccc(Nc3ccc(S(=O)(=O)N4CCCC4)cc3)nn2)cc1OC` the figure was 53.5% (active).

With `COc1cccc(NC(=O)[C@H](Cc2c[nH]c3ccccc23)NC(=O)[C@@H]2Cc3ccccc3CN2)c1`, the inhibition was 76% (active). On to `OCCCNc1nccc(-c2cc(Nc3cccc(Cl)c3)ncn2)n1`, for which the inhibition was 99.8% (active). With `Cc1cc(C)c2[nH]c(=O)c(CN(Cc3ccccc3)C(=S)NCCCN(C)C)cc2c1`, the inhibition was 37% (inactive). In the case of `Fc1ccccc1/C=C1\CCCC2=C1Nc1ncnn1C2c1ccccc1F` (stereo not drawn), the inhibition is 83% (active). Consider `Cc1ccc2[nH]c(=O)c(CN(CCCN(C)C)C(=O)Nc3cccc(Cl)c3)cc2c1`, for which the inhibition was 44.1% (active). As for `COc1cc2c(cc1OC)C(C)N(S(=O)(=O)c1cnc(Cl)c(Cl)c1)CC2` (stereo not drawn), the figure is 58.1% (active); as for `CCOC(=O)c1ccc(NC(=O)c2c(NCc3ccccc3)[nH]c(=O)[nH]c2=O)cc1`, 12.4% (inactive). On to `CSc1nc(N(C)NC(=O)c2cccc(C)c2)c2ccccc2n1`, for which the inhibition is 57.7% (active).

Consider `O=C1c2ccccc2C2=Nc3ccccc3SC(c3ccccc3F)C12` (stereo not drawn), for which the inhibition is 23.8% (inactive). In the case of `Oc1c(Cl)cc(Cl)c(Cl)c1Cc1c(O)c(Cl)cc(Cl)c1Cl`, the inhibition was 90.5% (active).

Take `CCN(CCCNC(=O)c1ccc2c(c1)NC(=O)CN2C)c1cccc(C)c1`: the inhibition is 20.2% (inactive).

Turning to `CCC(C)N1C(=O)S/C(=C/c2ccc(Sc3nc4ccccc4[nH]3)o2)C1=O` (stereo not drawn), the inhibition is 23.9% (inactive). Consider `CN(C)c1ccnc2sc3c(=O)n(Cc4ccccc4)cnc3c12`, for which the inhibition was 64.7% (active). Consider `Cc1[nH]c(C)c(S(=O)(=O)N2CCN(c3cccc(C(F)(F)F)c3)CC2)c1C(=O)N1CCCCC1`, for which the inhibition is 52.8% (active). For `CCOc1cc2[nH]c(=S)n(Cc3ccc(C(=O)N4CCN(C)CC4)cc3)c(=O)c2cc1OCC`, the inhibition is -2.8% (inactive).

Turning to `COc1c(C)c2c(c(O)c1C/C=C(\C)CCC(=O)O)C(=O)OC2`, the inhibition was 80.7% (active). As for `O=C(Oc1c(-c2ccco2)oc2ccccc2c1=O)c1cccnc1`, the inhibition is 37.6% (inactive). As for `COc1ccc(C(=O)/C=C/Nc2ccccn2)cc1`, the inhibition was 25.4% (inactive). For `O=C(CCCCCn1c(=S)[nH]c2cc3c(cc2c1=O)OCO3)N1CCN(c2ccc(F)cc2)CC1`, the inhibition is 36.2% (inactive). Take `O=[N+]([O-])c1cc(S(=O)(=O)Nc2cccc(Cl)c2)ccc1N=Nc1c(O)[nH]c2ccccc12`: the inhibition was 5.3% (inactive). Turning to `COc1ccc2c(c1OC)C(=O)OC2Nc1nc(-c2ccccc2)cs1` (stereo not drawn), the inhibition was 73.8% (active). Turning to `CC(=O)Nc1ccc(S(=O)(=O)Nc2ccc(N3CCCCC3)cc2)cc1`, the inhibition is 3.05% (inactive). On to `NC(N)=Nc1nc(-c2ccccc2)c2cc(Cl)ccc2n1`, for which the inhibition is 59.5% (active).

In the case of `Nc1ccc(C(=O)Nc2ccccc2N)cc1`, the inhibition is 6.25% (inactive). `O=C(CC(O)(C(F)(F)F)C(F)(F)F)Nc1ccc(Cl)c(Cl)c1`: the inhibition is 95.7% (active). Consider `O=C1NC[C@@H](c2ccccc2)OC(=O)[C@H](Cc2ccc(F)cc2)CC/C=C/C[C@H]1CC(=O)N(CCO)Cc1ccccc1`, for which the inhibition was 54.5% (active). As for `COc1ccc(C(C[N+](=O)[O-])n2nc(C)cc2C)cc1` (stereo not drawn), the inhibition was 9.85% (inactive).

Take `Cc1cccc(NS(=O)(=O)c2ccc(-c3cnc(C4CC4)o3)cc2)c1`: the inhibition was 47% (active). As for `Cc1ccc(-c2nnc(-c3ccc(NC(=O)c4cccs4)cc3)o2)cc1`, the inhibition was 20.9% (inactive). For `NS(=O)(=O)c1ccc(N=Nc2c(O)[nH]c3ccc(Br)cc23)cc1`, the inhibition is 42.6% (active). As to `CCC(c1nnnn1C1CCCC1)N(Cc1cccs1)Cc1cc2cccc(C)c2[nH]c1=O` (stereo not drawn), the inhibition is 13.8% (inactive).

On to `C=C(C)COc1ccc(-c2n[nH]c(C)c2-c2ccccc2OC)c(O)c1`, for which the inhibition is 18.3% (inactive). With `O=C(NCCN1CCOCC1)c1ccc(/C=C2\Sc3ccccc3N(Cc3ccc(F)cc3)C2=O)cc1`, the inhibition is 11.8% (inactive). On to `N#Cc1ccc(C(=O)Nc2nc(-c3cccs3)c(C(=O)C(F)(F)F)s2)cc1`, for which the inhibition was 86.9% (active).

With `COc1ccc(-c2cc(C(F)(F)F)nc(S(C)(=O)=O)n2)cc1OC`, the inhibition is 56.1% (active).

For the compound `Cc1cccc(CN2CCC(CNC(=O)Nc3ccc(F)c(Cl)c3)CC2)c1`, the inhibition was 36% (inactive). As for `COc1ccc(-c2n[nH]c(C)c2-c2ccc(OC)c(OC)c2)c(O)c1`, the figure is 50.9% (active); as for `CCCCN(CCCC)CCC(O)c1cc2c(Cl)cc(Cl)cc2c2cc(C(F)(F)F)ccc12` (stereo not drawn), 21.1% (inactive).
